# Screening results deposited in PubChem BioAssay by The Scripps Research Institute Molecular Screening Center.
# ASK1 inh: inhibitors of human ASK1 kinase | Q99683 | AlphaScreen MKK6 phosphorylation by ASK1, luminescence | inhibition, % at 7.44 µM | 0.99% of 22,000 active | AID 1159602; in the data active = inhibition above about 35%
# ULK1 primary: blocks human autophagy kinase ULK1; O75385; AlphaScreen Atg13 phosphorylation by ULK1, luminescence; inhibition, % at 5.96 µM; 1.9% of 30,000 active; AID 1259251; in the data active = inhibition above about 43%
# Target sequence (O75385 whole entry, looked up): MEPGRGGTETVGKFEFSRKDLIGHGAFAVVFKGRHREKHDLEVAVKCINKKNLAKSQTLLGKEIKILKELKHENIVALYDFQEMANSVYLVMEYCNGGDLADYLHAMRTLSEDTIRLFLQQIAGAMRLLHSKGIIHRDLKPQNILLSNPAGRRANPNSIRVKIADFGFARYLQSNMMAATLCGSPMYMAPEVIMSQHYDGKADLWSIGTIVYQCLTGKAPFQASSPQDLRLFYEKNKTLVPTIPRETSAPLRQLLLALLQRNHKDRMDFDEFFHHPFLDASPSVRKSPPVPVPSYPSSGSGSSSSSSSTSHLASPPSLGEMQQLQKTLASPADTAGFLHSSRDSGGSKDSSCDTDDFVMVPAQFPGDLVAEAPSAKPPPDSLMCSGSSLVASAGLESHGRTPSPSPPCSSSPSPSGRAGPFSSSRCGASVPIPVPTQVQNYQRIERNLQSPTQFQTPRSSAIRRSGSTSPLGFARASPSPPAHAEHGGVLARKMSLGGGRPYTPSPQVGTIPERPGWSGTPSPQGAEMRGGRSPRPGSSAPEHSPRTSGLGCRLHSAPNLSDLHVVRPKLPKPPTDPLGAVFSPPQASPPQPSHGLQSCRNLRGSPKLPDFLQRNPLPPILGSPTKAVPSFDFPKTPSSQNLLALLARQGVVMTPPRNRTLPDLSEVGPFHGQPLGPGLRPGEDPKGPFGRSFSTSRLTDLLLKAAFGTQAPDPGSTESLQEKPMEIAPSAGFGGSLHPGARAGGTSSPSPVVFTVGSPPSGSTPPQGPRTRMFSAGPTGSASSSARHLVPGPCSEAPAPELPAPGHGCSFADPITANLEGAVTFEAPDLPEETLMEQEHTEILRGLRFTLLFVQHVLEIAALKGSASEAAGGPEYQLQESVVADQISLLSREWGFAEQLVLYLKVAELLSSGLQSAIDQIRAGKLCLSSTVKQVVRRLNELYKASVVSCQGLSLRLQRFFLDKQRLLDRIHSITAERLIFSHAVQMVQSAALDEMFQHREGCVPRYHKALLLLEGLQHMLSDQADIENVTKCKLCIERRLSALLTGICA
# AlphaScreen intf: interferes with AlphaScreen TruHits signal in ASK1 counter-screen; shares compounds with ASK1 inh; AlphaScreen TruHits beads, signal interference counterscreen; IC50, µM; 20% of 220 active; AID 1159604;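 active = IC50 of 10 µM or lower in the counterscreen; inactive = IC50 above 10 µM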;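 note: loss of AlphaScreen light from TruHits beads alone with no ASK1 enzyme present; potency of signal reduction so a low IC50 flags an assay artifact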
# Hits are given with their value; 0 = inactive; - = not tested or not shown. Most compounds without a hit are left out; they make up all but 2.5% or so of the library.
SMILES,ASK1 inh,ULK1 primary,AlphaScreen intf
FC(F)(F)c1ccc(Cn2cnc3c(Nc4ccc(N5CCOCC5)cc4)nc(NC4CCN(Cc5ccccc5)CC4)nc32)cc1,37,0,0
CC(C)n1cnc2c(NCCc3ccc(O)cc3)nc(Nc3nccc4ccccc34)nc21,0,0,-
CCCN1C(=O)C(C)(C)COc2cc(NC(=O)c3ccc(C)c(C)c3)ccc21,-,0,-
Cc1ncn(-c2ccc(Nc3nccc(-c4cc(F)cc(-c5cn[nH]c5)c4)n3)cc2)n1,0,0,-
COc1cc(Nc2nccc(NCCOc3ccccc3)n2)cc(OC)c1OC,0,0,-
FC(F)(F)c1ccc(Cn2cnc3c(NCCN4CCOCC4)nc(N4CCOCC4)nc32)cc1,0,0,-
CN1CCN(C(=O)c2ccc(-c3nc4ccc(C(=O)Nc5ccc(Oc6ccccc6)cc5)cc4s3)cc2)CC1,0,0,-
c1ccc2c(c1)CCN(c1nccc(Nc3ccc(N4CCOCC4)cc3)n1)C2,50,0,0
O=C(Nc1ccncc1)C1CCN(C(=O)C(O)c2ccc(Br)cc2)CC1 (stereo not given),0,0,-
CN(C)c1cccc(Nc2nc(NCCc3ccc(O)cc3)c3ncn(-c4ccccc4)c3n2)c1,37,0,0
CN(C)CCNc1onc(-c2ccnc(Nc3ccc(N4CCOCC4)cc3)c2)c1-c1ccc(F)cc1,0,0,-
Nc1cccc(-c2nc3ncnc(Nc4ccc(N5CCOCC5)cc4)c3[nH]2)c1,36,0,0
COc1cc(N2CCN(C)CC2)ccc1Nc1cc(Nc2ccccc2-c2ncccn2)c(C(F)(F)F)cn1,38,53,0
O=C(Cc1cn(-c2ccc(N3CCN(Cc4ccc5c(c4)OCO5)CC3)nn2)c2ccccc12)Nc1ccc(N2CCOCC2)cc1,39,0,0
FC(F)(F)c1ccc(Cn2cnc3c(NCCN4CCOCC4)nc(N4CCN(Cc5ccc6c(c5)OCO6)CC4)nc32)cc1,0,0,-
CN1CCN(C(=O)c2ccc(-c3cncc(C(=O)NCc4cccnc4)c3)cc2)CC1,0,0,-
NC(=O)c1ccccc1Nc1cc(NC(=O)Cc2ccc(CN3CCOCC3)cc2)ncc1Cl,0,0,-
O=C(Cc1cn(-c2ccc(Nc3nccc4ccccc34)nn2)c2ccccc12)Nc1ccc2c(c1)OCO2,46,0,0
N#Cc1ccc(-c2ccnc(Nc3ccc(S(N)(=O)=O)cc3)n2)cc1,0,0,-
Cc1ncn(-c2ccc(Nc3nccc(-c4ccc(C#N)c(N5CCOCC5)c4)n3)cc2)n1,0,0,-
OCCNc1nc(N2CCN(Cc3ccc4c(c3)OCO4)CC2)nc2c1ncn2C1CCCCC1,0,0,-
CC(C)n1cnc2c(Nc3ccc(Oc4ccccc4)cc3)nc(N3CCOCC3)nc21,42,0,0
FC(F)(F)c1ccc(Cn2cnc3c(Nc4ccc5c(c4)OCO5)nc(NC4CCN(Cc5ccccc5)CC4)nc32)cc1,46,0,0
CC(=O)Nc1ccc(NC(=O)Cc2cn(-c3ccc(N4CCCC4CO)nn3)c3ccccc23)cc1 (stereo not given),0,0,-
COc1cc2nc(-c3csc4ccccc34)nc(Nc3ccc(N4CCOCC4)cc3)c2cc1OC,0,0,-
SMILES,ASK1 inh,ULK1 primary,AlphaScreen intf
CCN(CC)c1nc(Nc2ccc(N3CCOCC3)cc2)nc(Nc2ccc(-n3ccnc3)cc2)n1,41,0,6
COc1ccc(CCNc2nc(Nc3ccc(N4CCOCC4)cc3)nc3c2ncn3-c2ccsc2)cc1,37,0,7.4
NC(=O)c1ccc(-c2nc(NCc3cccc(C(F)(F)F)c3)c3ncn(-c4ccccc4)c3n2)cc1,39,0,0
CC(C)n1cnc2c(NCc3cccc(C(F)(F)F)c3)nc(Nc3ccccc3)nc21,0,0,-
COc1cc(Nc2ncnc3nc(-c4ccc(C(N)=O)cc4)[nH]c23)cc(OC)c1OC,0,0,-
Cc1cc(NCc2cccc(C(F)(F)F)c2)nc(Nc2nccc3ccccc23)n1,0,0,-
CC(C)n1cnc2c(Nc3ccc(N4CCOCC4)cc3)nc(Nc3ncccn3)nc21,0,0,-
CCN(CC)C(=O)C1CCCN(c2cc(C(=O)NCc3cccnc3)ccn2)C1 (stereo not given),0,0,-
FC(F)(F)c1ccc(Cn2cnc3c(NCc4cccc(C(F)(F)F)c4)nc(Nc4ccccc4)nc32)cc1,0,0,-
